± gives the standard deviation.
Key:
Settings in all cases: modulator concentration 10 µM
[1] = system: RAW-Dual (murine macrophage reporter line); experiment: NF-kB reporter (SEAP) activity fold change vs agonist alone; higher = enhanced NF-kB activity
Summary of the method: (§1)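 Overnight stimulation with a PRR agonist followed pre-incubation for 1 hour at 37 °C with compound at 10 μM final. This was done in RAW-Dual murine macrophage reporter cells seeded at 50 000 per well in 384-well plates. NF-κB (SEAP, QUANTI-Blue absorbance at 620 nm) and IRF (Lucia luciferase, QUANTI-Luc luminescence) were read from the supernatant. Each reporter's fold change relative to the mean agonist-only control on the same plate was averaged over replicate plates.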

[2] = system: RAW-Dual (murine macrophage reporter line); experiment: IRF reporter (Lucia luciferase) activity fold change vs agonist alone; higher = enhanced IRF activity
Summary of the method: as §1

[3] = system: RAW-Dual (murine macrophage reporter line); experiment: viability score (confluency relative to resting cells, overnight) (fraction); higher = more viable, active = viable (0.7 or more)
Summary of the method: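 Confluency was the readout: RAW-Dual macrophages were imaged with IncuCyte after an overnight exposure to compound at 10 μM final. IncuCyte software produced two masks over all imaged wells. The viability score expresses confluency against resting cells, and both masks had to exceed 70% of resting cells for a compound to meet the cutoff.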

[4] = agonist: CpG ODN 1826 0.5 ug/mL

Row | SMILES | NF-kB reporter [1, 4] | NF-kB reporter ([1]; agonist: LPS 0.1 ug/mL) | NF-kB reporter ([1]; agonist: MPLA […]) | IRF reporter ([2]; agonist: 3'3'-cGAMP 10 ug/mL) | IRF reporter ([2]; agonist: LPS 0.1 ug/mL) | IRF reporter ([2]; agonist: MPLA […]) | viability score [3]
1 | O=C(CSc1nnnn1-c1ccccc1)NC12CC3CC(CC(C3)C1)C2 | 1.01 ± 0.09 | 0.967 ± 0.053 | 0.943 ± 0.059 | 0.96 ± 0.054 | 1.12 ± 0.24 | 0.933 ± 0.058 | 1.02 (active)
2 | CCOC(=O)C1C(=O)NC(SCC(N)=O)=C(C#N)C1c1ccccc1OCC (stereo unspecified) | 0.936 ± 0.052 | 0.994 ± 0.063 | 0.926 ± 0.07 | 1 ± 0.072 | 1.25 ± 0.083 | 1.03 ± 0.098 | 1 (active)
3 | COC(=O)C1=C(C)NC(=O)CC1c1ccc(Cl)c(Cl)c1 (stereo unspecified) | 0.982 ± 0.075 | 0.801 ± 0.065 | 0.957 ± 0.094 | 1.06 ± 0.036 | 1.16 ± 0.15 | 1.23 ± 0.19 | 1.01 (active)
4 | CC(NC(=O)COc1ccc(C=NNC(=O)c2ccccc2O)cc1)c1ccccc1 (stereo unspecified) | 1.05 ± 0.13 | 1.03 ± 0.065 | 1.02 ± 0.061 | 0.985 ± 0.028 | 1.63 ± 0.23 | 1.2 ± 0.1 | 1.01 (active)
5 | Cc1cccc(NC(=O)CSc2nc(N3CCCCC3)nc3ccccc23)c1 | 0.963 ± 0.088 | 1.11 ± 0.092 | 0.98 ± 0.13 | 0.955 ± 0.055 | 1.22 ± 0.13 | 1.43 ± 0.26 | 0.993 (active)
6 | O=C1c2ccccc2-c2nc3ccccc3n21 | 0.969 ± 0.17 | 1.24 ± 0.11 | 1.14 ± 0.12 | 0.983 ± 0.033 | 1.05 ± 0.21 | 1.28 ± 0.16 | 0.856 (active)
7 | Cc1nc(NC(=O)N2CCC[C@H]2C(N)=O)sc1-c1ccnc(C(C)(C)C(F)(F)F)c1 | 0.626 ± 0.034 | 0.894 ± 0.072 | 1.6 ± 0.66 | 0.916 ± 0.066 | 1.18 ± 0.24 | 1.32 ± 0.33 | 1.02 (active)
8 | Cc1cc(C(O)CCNC(=O)Nc2ccc(Cl)c(Cl)c2)c(C)o1 (stereo unspecified) | 0.577 ± 0.033 | 0.87 ± 0.075 | 0.791 ± 0.072 | 0.835 ± 0.038 | 0.974 ± 0.22 | 0.863 ± 0.31 | 0.975 (active)
9 | O=C(C1COCC(=O)N1Cc1ccccc1)N1CCN(c2cccc(Cl)c2)CC1 (stereo unspecified) | 1.01 ± 0.05 | 1.09 ± 0.089 | 1.08 ± 0.064 | 1.01 ± 0.051 | 1.24 ± 0.075 | 1.29 ± 0.11 | 1.01 (active)
10 | CCN1C(=O)C(=Cc2nc3ccccc3c(=O)n2-c2ccc(C)cc2)c2ccccc21 | 1.06 ± 0.085 | 1.08 ± 0.071 | 0.994 ± 0.077 | 0.89 ± 0.035 | 1.55 ± 0.28 | 1.11 ± 0.078 | 1.01 (active)
11 | COc1cccc(-c2nnc(NC(=O)C3CC3)o2)c1 | 1.21 ± 0.071 | 0.987 ± 0.096 | 0.999 ± 0.037 | 0.95 ± 0.055 | 1.04 ± 0.057 | 1.11 ± 0.12 | 1 (active)
12 | CN1CCN(C(=O)C(C)(c2ccccc2)c2ccccc2)CC1 | 0.804 ± 0.063 | 1.1 ± 0.062 | 0.946 ± 0.056 | 0.981 ± 0.039 | 1.22 ± 0.13 | 1.08 ± 0.17 | 1 (active)
13 | Cc1cc(C)c(NC(=O)COc2ccc(C)cc2C(C)(C)C)c(C)c1 | 0.975 ± 0.13 | 0.975 ± 0.06 | 0.962 ± 0.11 | 0.953 ± 0.029 | 1.14 ± 0.19 | 1.01 ± 0.23 | 1.01 (active)

Reference: the supplement of paper PMC10646978
